An excerpt weighted towards active compounds, which were near 6.9% of everything screened.
S-ASM inh = inhibitors of human secretory acid sphingomyelinase; Potency, µM (titrated, usually from 57.5 µM), for inactives: top-dose activity change, negative = inhibition, actives largely listed as inhibitors; P17405; placental ASM, HMU-PC fluorogenic substrate, 60 min; 340,000 compounds, 0.006% hits; note: potency is the fitted concentration of half-maximal effect
Target sequence (P17405 47-631 limits assumed): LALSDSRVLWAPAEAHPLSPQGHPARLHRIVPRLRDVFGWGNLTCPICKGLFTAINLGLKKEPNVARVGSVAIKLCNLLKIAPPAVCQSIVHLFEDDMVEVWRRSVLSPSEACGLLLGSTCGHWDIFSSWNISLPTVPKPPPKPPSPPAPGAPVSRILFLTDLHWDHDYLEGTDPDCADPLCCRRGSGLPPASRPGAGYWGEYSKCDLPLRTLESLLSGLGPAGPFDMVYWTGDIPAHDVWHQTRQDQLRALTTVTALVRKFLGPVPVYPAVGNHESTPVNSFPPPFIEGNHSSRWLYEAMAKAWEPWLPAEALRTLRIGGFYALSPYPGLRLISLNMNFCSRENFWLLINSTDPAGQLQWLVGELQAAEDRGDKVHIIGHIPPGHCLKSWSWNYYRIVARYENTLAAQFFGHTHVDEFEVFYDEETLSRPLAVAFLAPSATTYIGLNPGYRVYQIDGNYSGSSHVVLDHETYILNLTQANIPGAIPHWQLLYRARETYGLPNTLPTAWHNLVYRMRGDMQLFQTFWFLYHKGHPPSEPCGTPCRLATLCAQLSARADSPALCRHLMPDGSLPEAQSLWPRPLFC
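qHTS format. ASM enzyme prepared from human placenta hydrolyses the fluorogenic substrate HMU-PC0 (9 uM final) over 60 min at 37 °C after a 10 min compound preincubation.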
KB-V1 MDR tox = KB-V1 MDR subline cytotoxicity | KB-V1 MDR cells viability, CellTiter-Glo, 72 h | Potency, µM (titrated, usually from 46.1 µM), hits mostly cytotoxic | 400,000 compounds, 3.4% hits | AID 1347076; note: potency is the fitted concentration of half-maximal effect; % is set by controls: 0 for no effect and ±100 for the full control effect; nearly all actives have a fitted effect of over 60% in size
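Compound-treated KB-V1 multidrug-resistant cells, 72 h, 37 degrees C; viability by CellTiter-Glo. Fitted qHTS curves give the values.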
Giardia killer = Giardia lamblia killing | activity change, % at 7.66 µM, hits read low | 340,000 compounds, 0.15% hits | Giardia lamblia trophozoite viability | AID 540267; in the data active = activity change below about -80%; inconclusive = between about -30% and that limit;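 note: parasites exposed to compound for two days anaerobically before the ATP read; % is set by controls: 0 for no effect and ±100 for the full control effect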
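Media and compound were dispensed first, then trophozoites at 100 cells/well; plates sat 48 hrs at 37 deg C without oxygen before ATP luminescence reagent was added and read after 15-30 min at room temperature.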
SW480 rerep = induces DNA re-replication in SW480 colon adenocarcinoma cells | Potency, µM (doses to about 46.1 µM), for inactives: at the highest dose re-replication activation, hits mostly activators | 340,000 compounds, 1.8% hits | SW480 DNA re-replication, Hoechst DNA content imaging, 48 h; note: potency is the fitted concentration of half-maximal effect; % of control where 0% means no effect; nearly all actives have a fitted effect of over 55% in size
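Per well, 250 cells were exposed to pinned compound for 48 hr. Nuclear DNA was visualised with Hoechst (40 min, 37 C) and total object intensity recorded by fluorescence scanning.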
MCF10A rereplic = induces DNA re-replication in MCF 10a normal breast cells. MCF 10A DNA re-replication, Hoechst nuclear intensity, 48 h. 350,000 compounds, 2.9% hits. AID 624296. Potency, µM (series often up to 46.1 µM), inactives show top-dose activity, positive = re-replication, most hits filed as activators; note: potency is the fitted concentration of half-maximal effect; % of control where 0% means no effect; nearly all actives have a fitted effect of over 50% in size
KB-3-1 tox = KB-3-1 parental cell cytotoxicity; KB-3-1 viability, CellTiter-Glo ATP luminescence, 72 h; Potency, µM (top dose mostly 46.1 µM), usual class: cytotoxic; 400,000 compounds, 1.4% hits; AID 1347075; note: potency is the fitted concentration of half-maximal effect; % is set by controls: 0 for no effect and ±100 for the full control effect; nearly all actives have a fitted effect of over 60% in size
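Cytotoxicity measured as CellTiter-Glo luminescence after 72 h at 37 C. Compound titrations were pinned onto drug-naive KB-3-1 parental adenocarcinoma cells grown in DMEM with 10% FBS, and normalized data fitted to concentration-response curves.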
The depositor's hits bear a star; i = inactive; ? = inconclusive; . = no result given; [ ] = remark or other dose. Unless noted, calls come from the whole dose curve; as a rule, active = well fitted curve in the direction sought with a large enough effect; inconclusive = small, poorly fitted or top-dose-only effect, or another doubt; inactive = no such curve, though single readings can be large; an effect the other way counts as inactive or inconclusive.

SMILES	S-ASM inh	KB-V1 MDR tox	Giardia killer	SW480 rerep	MCF10A rereplic	KB-3-1 tox
CCc1ccccc1NC(=O)CCS(=O)(=O)c1cccc2nonc12	.	i	.	.	.	i
Cc1cccc(C(=O)OCC(=O)c2c(C)[nH]c3ccccc23)c1O	-18%	i	6	-19%	10%	i
COc1ccc(S(=O)(=O)N(Cc2ccccc2)c2ccccc2C(=O)N2CCOCC2)cc1	0%	13µM*	1	?	?	?
Cc1ccc(SCC(CC(C)C)N2CCN(C)CCC2=O)cc1 (configuration not stated)	.	.	-14	.	.	.
O=S(=O)(Cc1cc(Cl)nc(-c2ccccc2)n1)c1ccccc1	-4%	i	-5	?	21µM*	i
Cc1ccc(-c2c(C(=O)Nc3ccccc3F)oc(=O)c3ccccc23)cc1	.	i	.	.	.	i
Cc1cc(C(=O)NC2CCCc3c2cnn3-c2cccc(C)c2C)no1 (configuration not stated)	3%	?	25	0%	24%	1.8µM*
COC(=O)C1=CN(c2ccc(F)cc2)C=C(C(=O)OC)C1c1cccc(Br)c1	i	?	2	23µM*	15µM*	?
CCOC(=O)c1ccccc1NS(=O)(=O)c1ccc(OCC)cc1	-3%	?	10	12µM*	13µM*	?
Cc1ccc(S(=O)(=O)N2CCN(c3nc(-c4ccc(F)cc4)nc4cc(Cl)ccc34)CC2)cc1	.	.	-2	.	.	.
O=c1[nH]c2cc3c(cc2cc1C(c1nnnn1Cc1ccccc1)N1CCCCCC1)OCCO3 (configuration not stated)	27%	?	2	21µM*	?	?
CC1CCN(c2ccc(NC(=S)NC(=O)c3ccco3)cc2)CC1	7%	i	8	?	0%	i
CCOC(=O)c1cc2c(=O)n3cccc(C)c3nc2n(CCOC)c1=NC(C)=O	i	?	9	5.8µM*	3.7µM*	i
COCC(C)Nc1ncnc2c1cnn2-c1ccc(C)c(C)c1 (configuration not stated)	.	i	.	.	.	i
CCCCC(CC)Cn1c(N)c(C#N)c2nc3ccccc3nc21 (configuration not stated)	i	i	-9	9.2µM*	4%	i
CCCC(=O)Nc1nn(CC)c2nc3ccc(C)cc3cc12	191%	i	-8	?	?	i
CCOc1ccc(C(=O)NCCSc2c(C)[nH]c3ccccc23)cc1OCC	.	i	.	.	.	i
COc1cc(/C=C2/SC(=Nc3ccc(O)cc3)NC2=O)cc(OC)c1O	-2%	i	-9	21µM*	?	?
Cc1cc(CN2CCN(CC(=O)Nc3cc(C(F)(F)F)ccc3-n3cncn3)CC2)no1	0%	23µM*	6	-10%	-3%	i
Cc1nc2ccccc2c(=O)n1/N=C/c1cc(Br)ccc1O	-4%	?	-20	21µM*	3%	?
CCc1ccc(OCc2n[nH]c(=S)n2C(C)CCCC(C)C)cc1 (configuration not stated)	-17%	i	3	-3%	13µM*	i
c1ccc2nc3c(cc2c1)CCCC3	.	?	.	.	.	i
CCOCCCn1c(=NC(=O)c2ccco2)c(C(=O)OCC)cc2c(=O)n3cccc(C)c3nc21	i	?	27	1.6µM*	?	i
COc1ccc(OC)c(/C=N\Nc2nccs2)c1	7%	i	-15	-1%	2%	i
CSc1ccc(-c2nc3ncccn3c2Nc2ccc(C)c(C)c2)cc1	.	i	.	.	.	i
Cc1cc(=O)c2c([nH]1)c(C)cc1[nH]c(C)c(C)c12	i	i	-17	9.2µM*	8%	?
CCCCN1C=C(C(=O)OC)C(c2ccccc2Cl)C(C(=O)OC)=C1	i	i	1	?	7.3µM*	i

Screening results as filed in PubChem BioAssay.
